PubChem BioAssay
Activity calls are given as the source filed them. Unless noted, no rule for the calls is given here.

Legend:
[1] = tested on: XIP peptide (Xip251-270) binding; assay: XIP fragment 251-270 binding compounds – biochemical, small-molecule microarray, fluorescence 635/667 nm, 0.1 µg/mL protein, primary screen (AID 1182); details: fluorescent protein binding, 635 nm, higher = more signal, called active from +8 up or from −8 down
XIP peptide (Xip251-270) = assay: compounds binding XIP fragment 251-270 – biochemical, small-molecule microarray, fluorescence 635/667 nm, 0.5 µg/mL protein, primary screen (AID 1183); details: fluorescence 635 nm, higher = more signal
[2] = blood-stage malaria parasite viability loss – strain 3D7, DAPI fluorescence, 100 nL, primary screen (AID 1184);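 also: parasites grown inside human red blood cells in medium with human serum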; details: P. falciparum 3D7 growth, 3 d, higher = more signal
[3] = biological target: Homeobox protein Hox-A13 (Mus musculus) (UniProt Q62424); assay: disruptors of Hoxa13 oligonucleotide interaction – biochemical, fluorescence polarization, labeled oligonucleotide, primary screen (AID 1185); details: Hoxa13:DNA binding, 15 min, higher = more signal, called active from +8 up or from −8 down
Homeobox protein Hox-A13 (Mus musculus), sequence (Q62424 whole entry, looked up): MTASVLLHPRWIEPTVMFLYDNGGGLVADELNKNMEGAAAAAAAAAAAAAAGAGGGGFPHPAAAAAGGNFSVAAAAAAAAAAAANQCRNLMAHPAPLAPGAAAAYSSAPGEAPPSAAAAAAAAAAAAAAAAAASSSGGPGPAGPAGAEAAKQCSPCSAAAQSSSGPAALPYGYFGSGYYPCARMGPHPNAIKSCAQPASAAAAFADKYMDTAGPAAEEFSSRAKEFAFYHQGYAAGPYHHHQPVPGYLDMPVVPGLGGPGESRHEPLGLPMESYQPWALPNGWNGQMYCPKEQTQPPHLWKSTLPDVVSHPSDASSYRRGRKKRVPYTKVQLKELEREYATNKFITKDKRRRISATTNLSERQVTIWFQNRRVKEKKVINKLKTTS

[4] = blockers of DNA damage checkpoint Chk1 activation – imaging, HeLa, hydroxyurea, phospho-Chk1 antibody, percent positive cells, primary screen (AID 1186); details: hydroxyurea-induced phospho-Chk1 immunofluorescence imaging, higher = more signal
[5] = blockers of DNA damage checkpoint Chk1 activation – imaging, HeLa, hydroxyurea, phospho-Chk1 nuclear intensity, primary screen (AID 1187); details: hydroxyurea-induced phospho-Chk1 immunofluorescence imaging, higher = more signal

Row | Compound | composite z-score [1] | composite z-score (XIP peptide (Xip251-270)) | z-score [2] | z-score [3] | z-score [4] | z-score [5]
1 | COCCCNC(=O)[C@]1(Cc2ccccc2CN=[N+]=[N-])N=C(c2ccc(OCCCO)cc2)O[C@@H]1c1ccccc1CN=[N+]=[N-] | 0.22 (inactive) | 0.744 | -2.48 | -2.43 (inactive) | -0.0731 (inactive) | -0.303 (inactive)
2 | COCCOC(=O)N1C(=O)[C@@]2(c3cc(C#Cc4ccc(OC)cc4)ccc31)[C@H](c1ccc(OCCO)cc1)N1[C@H](c3ccccc3)[C@H](c3ccccc3)OC(=O)[C@H]1[C@@H]2C(N)=O | 1.12 (inactive) | 0.758 | -1.97 | -0.245 (inactive) | 0.105 (inactive) | 0.247 (inactive)
3 | COc1ccc([Si](C)(C)[C@@H]2[C@@H](CC(=O)N3Cc4ccccc4C[C@H]3CO)O[C@]3(C(=O)N(Cc4cccc(N5CCCCC5=O)c4)c4ccccc43)[C@H]2C)cc1 | 1.63 (inactive) | 0.737 | -2.91 | -2.57 (inactive) | -0.559 (inactive) | -0.304 (inactive)
4 | COCCOC(=O)N1C(=O)[C@@]2(c3cc(C#Cc4ccc(OC)cc4)ccc31)[C@H](C(=O)N1CCc3cc(OC)c(OC)cc3C1)[C@H]1C(=O)O[C@H](c3ccccc3)[C@H](c3ccccc3)N1[C@@H]2c1ccc(OCCO)cc1 | -0.266 (inactive) | 0.688 | -2.22 | 2.6 (inactive) | 0.0413 (inactive) | 0.277 (inactive)
5 | C#CCOC(=O)N[C@H](C=CCCCC)c1ccccc1 | 0.0811 (inactive) | -0.632 | -0.817 | -3.62 (inactive) | 0.163 (inactive) | 0.195 (inactive)
6 | COC(=O)C(CC#Cc1ccc2c(c1)[C@]1(C(=O)N2)[C@H](c2ccc(OCCO)cc2)N2[C@H](c3ccccc3)[C@H](c3ccccc3)OC(=O)[C@H]2[C@@H]1C(=O)O)C(=O)OC | 0.817 (inactive) | 0.862 | 0.663 | -5.67 (inactive) | 0.0445 (inactive) | 0.436 (inactive)
7 | NCCCCCCNC(=O)[C@H]1C[C@H]2C(=O)N3CCC[C@H]3C(=O)N2[C@H]1c1ccc(O)cc1 | -0.118 (inactive) | 0.451 | 0.0311 | -2.4 (inactive) | -0.0342 (inactive) | 0.0369 (inactive)
8 | O=C1O[C@H](c2ccccc2)[C@H](c2ccccc2)N2[C@H]1[C@@H](C(=O)NC[C@H](O)c1ccccc1)[C@]1(C(=O)Nc3ccccc31)[C@H]2c1ccccc1OCCO | 2.18 (inactive) | 0.807 | -0.635 | -3.48 (inactive) | -0.517 (inactive) | -0.538 (inactive)
9 | C=CCOc1ccc([C@@H]2CC=C(C(=O)OCC)[C@H](c3cccc(Br)c3)N2S(=O)(=O)c2ccc(C)cc2)cc1 | -0.355 (inactive) | -0.498 | -1.94 | 0.422 (inactive) | -0.0778 (inactive) | 0.295 (inactive)
10 | CC(C)CN1C(=O)[C@@]2(Cc3ccccc31)c1ccccc1C(=O)N(Cc1ccccc1)[C@H]2c1ccc(CO)cc1 | 2.02 (inactive) | -0.526 | -0.435 | -1.07 (inactive) | -0.0605 (inactive) | -0.197 (inactive)
11 | [N-]=[N+]=NCc1ccccc1C[C@]1(C(=O)NCCN2CCOCC2)COC(c2ccc(OCCCO)cc2)=N1 | 0.0364 (inactive) | 0.258 | -2.09 | -4.71 (inactive) | -0.327 (inactive) | -0.625 (inactive)
12 | COC(=O)[C@@]1(Cc2ccc(OC)cc2)[C@H]2c3cc(C(=O)N4CCCC4)n(Cc4ccc(C)o4)c3C[C@H]2CN1C(=O)c1ccccc1 | 0.0373 (inactive) | 0.283 | -1.77 | -5.91 (inactive) | -0.683 (inactive) | -1.38 (inactive)
13 | NC(=O)NCC#Cc1ccc2c(c1)[C@]1(C(=O)N2)[C@H](c2ccc(OCCO)cc2)N2[C@H](c3ccccc3)[C@H](c3ccccc3)OC(=O)[C@H]2[C@@H]1C(=O)N1CCCCCCC1 | 2.2 (inactive) | 0.501 | -0.765 | -9.12 (active) | -0.0375 (inactive) | -0.265 (inactive)
14 | CCCCC(=C=CC[C@H](O)c1ccccc1OCCO)C[C@H](O)c1ccccn1 | 0.418 (inactive) | 0.318 | -0.966 | -3.35 (inactive) | 0.305 (inactive) | 0.113 (inactive)
15 | [N-]=[N+]=NCc1ccccc1[C@H]1OC(c2ccc(OCCCO)cc2)=N[C@@]1(Cc1ccccc1N=[N+]=[N-])C(=O)N1CCCCC1 | 0.538 (inactive) | 0.831 | -2.15 | -0.972 (inactive) | -0.335 (inactive) | -0.35 (inactive)
16 | COc1cccc(C[C@H]2C[C@@H](CO[Si](C(C)C)(C(C)C)C(C)C)N3C(=O)[C@]4(C(C)=O)O[C@]23[C@H]2C(=O)N(C)C(=O)[C@H]24)c1 | 0.0522 (inactive) | 0.459 | -0.281 | -3.12 (inactive) | 0.527 (inactive) | 0.139 (inactive)
17 | C=CCC(OC(C)=O)[C@@H]1[C@@H](N(Cc2ccc(-c3ccccc3)cc2)C(=O)Cc2ccc(OC)cc2)c2cc(OCCCO)ccc2N1C(=O)c1ccc(-c2ccccc2)cc1 (stereo partly drawn) | -0.0622 (inactive) | -0.698 | -2.91 | -1.52 (inactive) | -0.244 (inactive) | 0.158 (inactive)

Row | Compound | composite z-score [1] | composite z-score (XIP peptide (Xip251-270)) | z-score [2] | z-score [3] | z-score [4] | z-score [5]
18 | O=C1O[C@@H](c2ccccc2)[C@@H](c2ccccc2)N2[C@@H](c3ccc(O)cc3)[C@]3(C(=O)Nc4ccc(C#CC5(O)CCCCCC5)cc43)[C@@H](C(=O)N3CCN(c4ncccn4)CC3)[C@H]12 | 0.328 (inactive) | 0.559 | -2.02 | -1.72 (inactive) | -0.206 (inactive) | -0.624 (inactive)
19 | C=C(/C(=C/C[C@@H](OC(=O)c1ccncc1)c1ccccc1OCCO)c1cnc2ccccc2c1)C(C)C | 0.509 (inactive) | 0.723 | -2.55 | -4.63 (inactive) | 0.864 (inactive) | 0.737 (inactive)
20 | COCCCNC(=O)[C@@]1(Cc2ccccc2N=[N+]=[N-])N=C(c2ccc(OCCCO)cc2)O[C@H]1c1ccccc1CN=[N+]=[N-] | 0.401 (inactive) | 0.763 | -2.23 | 0.427 (inactive) | -0.314 (inactive) | 0.446 (inactive)
21 | C=C(CCCC)/C(=C/C[C@@H](OC(=O)c1ccncc1)c1ccccc1OCCO)c1cc(C(=O)OC)ccc1OC | 0.711 (inactive) | -0.127 | -2.98 | -3.47 (inactive) | -0.585 (inactive) | 0.185 (inactive)
22 | CC(C)CCC[C@@H](C)[C@H]1CC[C@@]2(C)C3=C(CC[C@]12C)[C@@]1(C)CC[C@H](OC(=O)C(C)(C)C)C(C)(C)C1CC3 (stereo partly drawn) | 0.434 (inactive) | -0.0722 | -1.29 | -1.44 (inactive) | -1.13 (inactive) | -1.89 (inactive)
23 | CCCC=C(CCC)[C@@H](NS(=O)(=O)c1ccccc1)c1ccc(C(F)(F)F)cc1 | -0.363 (inactive) | 0.528 | 0.118 | -1.19 (inactive) | -0.147 (inactive) | -0.423 (inactive)
24 | C=C(CCCC)/C(=C/C[C@H](OC(=O)c1ccncc1)c1ccc(CO)o1)c1cc(C(=O)OC)ccc1OC | 0.948 (inactive) | 0.71 | -0.138 | -5.29 (inactive) | -0.52 (inactive) | -1.02 (inactive)
25 | O=C(N1CCOCC1)[C@@]1(CCS(=O)(=O)c2ccccc2)COC(c2ccc(OCCCO)cc2)=N1 | 0.429 (inactive) | 0.599 | -1.34 | -5.88 (inactive) | 0.145 (inactive) | 0.273 (inactive)
26 | C=CCC(OC(C)=O)[C@@H]1[C@@H](N(Cc2ccc(-c3ccccc3)cc2)C(=O)c2cccc3ccccc23)c2cc(OCCCO)ccc2N1C(=O)c1ccc2ccccc2n1 (stereo partly drawn) | -0.0607 (inactive) | 0.328 | -0.714 | -1.42 (inactive) | -0.606 (inactive) | -0.368 (inactive)
27 | Cc1ccc(C(C)CC(O)C2C=CC3C(=O)N(Cc4ccccc4)C(=O)C3N2n2cnnc2)o1 (stereo not drawn) | 0.831 (inactive) | 0.731 | -0.981 | -2.57 (inactive) | 0.0591 (inactive) | -0.208 (inactive)
28 | O=C1C[C@@](C(=O)NCc2ccccc2)(c2ccc([N+](=O)[O-])cc2)[C@@H](c2ccc(CO)cc2I)N1C1CCCCC1 | 0.193 (inactive) | 0.676 | -1.45 | -3.45 (inactive) | 0.173 (inactive) | 0.408 (inactive)
29 | CCCNC(=O)[C@@]1(Sc2ccc(C)cc2)CC(=O)N(Cc2ccccc2)[C@@H]1c1ccc(CO)cc1I | 0.334 (inactive) | 0.889 | 0.179 | -2.54 (inactive) | 0.264 (inactive) | 0.372 (inactive)
30 | CCC[C@@H]1C[C@@]1(CCC)[C@@H](NC(=O)c1ccco1)c1ccc(Cl)cc1 | 0.0025 (inactive) | -0.835 | -1.21 | -0.61 (inactive) | 0.348 (inactive) | 0.241 (inactive)
31 | CC(C)CNC(=O)[C@@]1(c2ccc([N+](=O)[O-])cc2)CC(=O)N(C(C)C)[C@@H]1c1ccc(CO)cc1 | -0.299 (inactive) | 0.131 | -0.253 | -1.21 (inactive) | -0.19 (inactive) | -0.0822 (inactive)
32 | CCC[C@@H]1C[C@@]1(CCC)[C@@H](NC(=O)c1cccs1)c1ccc(Cl)cc1 | -0.0569 (inactive) | 0.0455 | -0.76 | -1.93 (inactive) | -0.248 (inactive) | -0.143 (inactive)
33 | COC(=O)[C@@]1(Cc2ccc(F)cc2)[C@H]2c3cc(C(=O)N(C)C)n(CCSCCO)c3C[C@H]2CN1C(=O)c1ccccc1 | 0.235 (inactive) | 0.0692 | -0.404 | -4.76 (inactive) | 0.511 (inactive) | 0.469 (inactive)
